Records with an inconclusive call do not appear. Unmarked numbers belong to inactive results. Active and inactive are the calls of the source. The call rests on the fitted dose curve; in most records, active means well fitted inhibition curve with a large enough effect; inconclusive means small, poorly fitted or top-dose-only effect, or effect the other way; inactive means flat fitted curve, though single readings scatter.
These molecules were tested against ATPase family AAA domain-containing protein 5 (Homo sapiens) (UniProt Q96QE3) (assay: Validation screen for small molecules that inhibit ELG1-dependent DNA repair in human embryonic kidney (HEK293T) cells expressing luciferase-tagged ELG1 (AID 493107; further: nearly all actives have a fitted effect of over 70% in size;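 on activity change, negative = decrease: inhibitors lower the ELG1-luciferase luminescence signal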)). Settings: HEK293T ELG1-luciferase level, luminescence, 5-fluorouridine co-treatment, 16 h; series mostly up to 46.1 µM; activity change, negative = decrease: at the top concentration.
ATPase family AAA domain-containing protein 5 (Homo sapiens), sequence (Q96QE3 whole entry, looked up, the tested form may be a part): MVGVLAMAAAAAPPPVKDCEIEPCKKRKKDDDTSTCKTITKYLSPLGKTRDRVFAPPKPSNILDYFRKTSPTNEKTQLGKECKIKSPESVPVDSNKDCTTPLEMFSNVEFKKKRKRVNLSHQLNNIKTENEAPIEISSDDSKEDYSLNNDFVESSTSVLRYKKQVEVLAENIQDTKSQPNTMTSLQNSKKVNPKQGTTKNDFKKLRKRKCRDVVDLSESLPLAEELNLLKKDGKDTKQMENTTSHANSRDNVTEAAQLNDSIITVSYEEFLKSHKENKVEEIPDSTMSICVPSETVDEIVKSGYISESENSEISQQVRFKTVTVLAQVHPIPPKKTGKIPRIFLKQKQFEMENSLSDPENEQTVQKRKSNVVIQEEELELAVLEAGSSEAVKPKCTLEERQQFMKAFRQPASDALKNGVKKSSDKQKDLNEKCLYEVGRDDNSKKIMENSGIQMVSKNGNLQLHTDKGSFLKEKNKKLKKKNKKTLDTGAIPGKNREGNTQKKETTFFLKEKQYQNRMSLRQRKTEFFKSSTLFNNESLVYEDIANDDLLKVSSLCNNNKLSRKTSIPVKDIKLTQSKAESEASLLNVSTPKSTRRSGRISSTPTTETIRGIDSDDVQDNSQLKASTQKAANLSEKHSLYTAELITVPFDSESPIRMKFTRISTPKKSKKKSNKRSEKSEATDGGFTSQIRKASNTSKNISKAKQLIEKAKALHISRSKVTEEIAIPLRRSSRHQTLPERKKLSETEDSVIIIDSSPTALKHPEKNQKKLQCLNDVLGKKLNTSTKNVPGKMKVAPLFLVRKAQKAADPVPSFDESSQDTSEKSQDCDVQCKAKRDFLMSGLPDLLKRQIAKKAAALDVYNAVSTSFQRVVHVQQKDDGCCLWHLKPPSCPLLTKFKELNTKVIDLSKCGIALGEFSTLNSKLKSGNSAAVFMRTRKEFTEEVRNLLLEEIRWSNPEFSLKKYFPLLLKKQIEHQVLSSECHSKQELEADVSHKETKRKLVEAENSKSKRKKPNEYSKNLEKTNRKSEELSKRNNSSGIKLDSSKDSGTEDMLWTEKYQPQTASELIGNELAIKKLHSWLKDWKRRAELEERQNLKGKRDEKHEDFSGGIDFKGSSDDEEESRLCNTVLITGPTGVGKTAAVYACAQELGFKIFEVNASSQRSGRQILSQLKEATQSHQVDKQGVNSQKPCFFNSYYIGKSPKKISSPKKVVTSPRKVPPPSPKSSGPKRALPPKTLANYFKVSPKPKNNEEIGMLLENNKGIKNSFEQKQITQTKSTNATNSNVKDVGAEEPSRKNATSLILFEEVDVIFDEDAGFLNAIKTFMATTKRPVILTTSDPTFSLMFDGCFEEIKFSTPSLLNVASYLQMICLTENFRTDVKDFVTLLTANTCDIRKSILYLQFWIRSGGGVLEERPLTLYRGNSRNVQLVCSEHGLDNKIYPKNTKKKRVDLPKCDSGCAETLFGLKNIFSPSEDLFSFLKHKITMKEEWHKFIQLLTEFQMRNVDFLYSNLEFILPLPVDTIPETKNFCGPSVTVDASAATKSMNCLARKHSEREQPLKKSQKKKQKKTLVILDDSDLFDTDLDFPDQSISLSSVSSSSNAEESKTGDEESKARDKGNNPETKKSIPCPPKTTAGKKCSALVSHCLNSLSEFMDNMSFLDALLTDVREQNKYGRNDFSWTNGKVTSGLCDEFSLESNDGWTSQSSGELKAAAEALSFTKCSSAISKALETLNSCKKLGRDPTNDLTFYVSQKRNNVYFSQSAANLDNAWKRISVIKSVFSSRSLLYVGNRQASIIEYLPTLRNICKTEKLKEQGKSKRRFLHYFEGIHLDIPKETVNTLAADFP
Excerpt: NIH Molecular Libraries Probe Production Network [MLPCN]
NIH Chemical Genomics Center [NCGC]
Assay Provider: Kyungjae Myung, NHGRI, NIH
Keywords: MLPCN, qHTS, NCGC, genotoxicity, cancer
Cancer cells divide rapidly compared to normal cells in the body. During cell division, cancer cells need to duplicate their genome by DNA replication. The failure of genome duplication leads to cancer cells' death. Therefore, inhibitors of DNA replication could specifically kill cancer cells. Based on this concept, many chemotherapeutic agents were developed and have been used to treat cancer patients. However, there are a limited number of agents available in the clinical setting, and some of those that do exist have low efficacy and severe side effects. Therefore, if we can find the compounds that effectively block DNA replication either by directly damaging DNA or by inhibiting other cellular mechanisms, the options for cancer treatment will be broadened. With this in mind, we developed a quantitative high-throughput ELG1-luciferase reporter gene assay. Small molecules that specifically block ELG1 function in response to DNA damage can be identified by monitoring the suppression of luciferase activity. Since ELG1 defines a pathway for repairing DNA damage, agents blocking ELG1 function can be used to sensitize cancer cells to chemotherapeutic agents whose mechanism of action involves the induction of DNA damage.
For genotoxicity screening, 2,000 cells in 4 uL/well were dispensed into white, solid-bottom 1536-well plates using a solenoid-based dispenser. Following transfer of 1 uL 5-Fluorouridine and 23 nL compound or DMSO vehicle by a pin tool, the plates were incubated 16 hr at 37 °C and 5% CO2. 5 ul ONE-Glo (Promega) was then added to each plate and following a 30 min incubation at room temperature, luciferase activity was quantified on a ViewLux CCD-based plate reader.
On the % scale 0 is the no-effect control and ±100 the full control effect; potency means the concentration at half of the fitted maximal effect.

Structure (SMILES) | activity change, negative = decrease [%] | Potency
CCC(=O)c1ccc2c(c1)N(CCCN(C)C)c1ccccc1S2 | 4.37 | 
NC(=O)N1c2ccccc2C=Cc2ccccc21 | 10 | 
O=C(CCNNC(=O)c1ccncc1)NCc1ccccc1 | 19 | 
CC(N=C(NC#N)Nc1ccncc1)C(C)(C)C (stereo not given) | -29.5 | 
CCCNC(C)C(=O)Nc1ccccc1C (stereo not given) | 14.7 | 
Fc1ccc(C(c2ccc(F)cc2)N2CCN(C/C=C/c3ccccc3)CC2)cc1 |  | 23.1 µM (active)
Cc1scc2c1N(C(=O)CN1CCN(C)CC1)c1ccccc1NC2=O | 6.66 | 
CN/C(=C\[N+](=O)[O-])NCCSCc1ccc(CN(C)C)o1 | -12.7 | 
CNCCC(Oc1ccccc1OC)c1ccccc1 (stereo not given) | 2.43 | 
CN1CCN(C2=Nc3ccccc3Oc3ccc(Cl)cc32)CC1 | 8.84 | 
NC(N)=N/N=C/c1c(Cl)cccc1Cl | 5.4 | 
C[C@@H](O)[C@H]1C(=O)N2C(C(=O)O)=C(SCCN=CN)C[C@H]12 | 0.36 | 
C[C@]12C=CC(=O)C=C1CC[C@H]1[C@@H]3C[C@@H](O)[C@](O)(C(=O)CO)[C@@]3(C)C[C@H](O)[C@@]12F | 10.5 | 
CC(=O)[C@]1(O)Cc2c(O)c3c(c(O)c2[C@@H](O[C@H]2C[C@H](N)[C@H](O)[C@H](C)O2)C1)C(=O)c1ccccc1C3=O |  | 5.8 µM (active)
CCN(CC)CCNC(=O)c1cc(S(C)(=O)=O)ccc1OC | 1.47 | 
Cc1nnc(SCC2=C(C(=O)O)N3C(=O)[C@@H](NC(=O)Cn4cnnn4)[C@H]3SC2)s1 | 6.58 | 
CC(C(=O)O)c1ccc(CC2CCCC2=O)cc1 (stereo not given) | 3.02 | 
c1ccc2c(c1)CCCC2C1=NCCN1 (stereo not given) | -9.69 | 
COCC(=O)O[C@]1(CCN(C)CCCc2nc3ccccc3[nH]2)CCc2cc(F)ccc2[C@@H]1C(C)C |  | 18.3 µM (active)
COC(=O)[C@H]1[C@H]2C[C@@H]3c4[nH]c5cc(OC)ccc5c4CCN3C[C@H]2C[C@@H](OC(=O)c2cc(OC)c(OC)c(OC)c2)[C@@H]1OC |  | 11.6 µM (active)

Structure (SMILES) | activity change, negative = decrease [%] | Potency
CCNC(=O)N1CCN(CCCC(c2ccc(F)cc2)c2ccc(F)cc2)CC1 | -11.7 | 
COC(=O)C1=C(C)NC(C)=C(C(=O)OCCN(C)Cc2ccccc2)C1c1cccc([N+](=O)[O-])c1 (stereo not given) |  | 16.4 µM (active)
CC(=O)OCC1=C(C(=O)O)N2C(=O)[C@@H](NC(=O)Cc3cccs3)[C@H]2SC1 | 1.14 | 
CCN(CC)CCNC(=O)c1ccc(NC(C)=O)cc1 | 8.45 | 
CN(C)CC/C=C1\c2ccccc2COc2ccccc21 | -17.7 | 
C[C@H](CS)C(=O)N1CCC[C@H]1C(=O)O | 24 | 
CC(=O)OC(C)C[N+](C)(C)C (stereo not given) | -4.68 | 
OCCN1CCN(CCCN2c3ccccc3C=Cc3ccccc32)CC1 | -15.5 | 
NC(Cc1ccc(Cl)cc1)C(=O)O (stereo not given) | 7.88 | 
Cc1ccc(S(=O)(=O)NC(=O)NN2CCCCCC2)cc1 | 5.83 | 
O=C(O)CCCCCCCC(=O)O | 22.1 | 
CCCCCCCC/C=C\CCCCCCCC(=O)NCc1ccc(O)c(OC)c1 | -21.6 | 
COc1ccc(CCN(C)CCCC(C#N)(c2cc(OC)c(OC)c(OC)c2)C(C)C)cc1OC (stereo not given) | -5.11 | 
CC(C)(C)NCC(O)c1cc(O)cc(O)c1 (stereo not given) | 0.572 | 
C[N+](C)(C)CCOC(N)=O | 15.2 | 
NC(=O)c1ncn([C@@H]2O[C@H](CO)[C@@H](O)[C@H]2O)c1O | 3.68 | 
CC[N+](C)(C)c1cccc(O)c1 | 14.4 | 
CCn1cc(C(=O)O)c(=O)c2cc3c(cc21)OCO3 | 17 | 
c1cc(CN2CCCCC2)cc(OCCCNc2nc3ccccc3s2)c1 | 3.51 | 
O=C(O)CP(=O)(O)O | 15.1 | 
